PubChem BioAssay (EPA / NIEHS)
“And” between values parts separate entries of the source, which are not always exact repeats. Equal values may be shown once. Where a structure was tested more than once in an assay, its records may differ in their call. The source made the active and inactive calls. The calls were made as follows: active = hit-call score of the fitted dose curve at least 0.9, where 1 is the maximum; inactive = score below 0.9.

Legend:
[1] = ATG_GLI_CIS: Attagene CIS-FACTORIAL HepG2 Assay for human Zinc Finger Protein GLI1 (AID 2282945); conditions: HepG2, Attagene cis-factorial reporter mRNA, GLI element; actives raise or lower the signal
How it was run: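 Transiently transfected HepG2 cells report endogenous transcription factor activity via cis-element-driven reporter units. After 24 h compound exposure, reporter mRNA was measured by RT-PCR with capillary electrophoresis; bidirectional fitting against DMSO baseline.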

[2] = ATG_GRE_CIS: Attagene CIS-FACTORIAL HepG2 Assay for human Glucocorticoid Response Elements (GRE) (AID 2282947); conditions: HepG2 GRE cis-reporter, Attagene multiplex mRNA; actives raise or lower the signal
How it was run: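 Transiently transfected HepG2 cells carrying GRE cis-reporter units (endogenous TF activity) dosed 24 h; reporter mRNA quantified by RT-PCR, 6-FAM labelling, HpaI digestion and capillary electrophoresis. Bidirectional fit versus DMSO baseline.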

[3] = ATG_ISRE_CIS: Attagene CIS-FACTORIAL HepG2 Assay for human Interferon Regulatory Factor 1 (IRF1) binding to an Interferon-Stimulated Response Element (ISRE) (AID 2282948); conditions: HepG2 ISRE cis-reporter (Attagene), mRNA transcription readout; actives raise or lower the signal
How it was run: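 HepG2 cells transiently transfected with multiplexed cis-promoter reporter units; after 24 h compound exposure, reporter mRNA quantified by RT-PCR, FAM labelling, HpaI digestion and capillary electrophoresis. Bidirectional fit versus DMSO baseline.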

[4] = ATG_M_32_CIS: Attagene CIS-FACTORIAL HepG2 Assay for M32 Transcription Factor (Internal Marker) (AID 2282949); conditions: HepG2 Attagene cis-factorial M32 reporter, mRNA; actives raise or lower the signal;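 also: background control marker of the multiplexed CIS panel rather than a real target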
How it was run: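 Fluorescent capillary electrophoresis peaks of HpaI-digested, FAM-labelled RT-PCR reporter products give the signal. Source: transiently transfected human liver HepG2 cells, 24 h after chemical dosing; bidirectional fitting against DMSO.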

[5] = ATG_M_06_CIS: Attagene CIS-FACTORIAL HepG2 Assay for M06 Transcription Factor (Internal Marker) (AID 2282950); conditions: HepG2 Attagene CIS-FACTORIAL M06 internal marker reporter; actives raise or lower the signal
How it was run: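 Internal background marker within multiplexed cis-reporter HepG2 system. Cells transiently transfected, dosed 24 h; reporter mRNA measured by RT-PCR, HpaI digestion and capillary electrophoresis. Bidirectional fit relative to DMSO.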

[6] = biological target: Hepatocyte nuclear factor 6 (Homo sapiens) (UniProt Q9UBC0); experiment: ATG_HNF6_CIS: Attagene CIS-FACTORIAL HepG2 Assay for human Hepatocyte Nuclear Factor 6 (HNF6) (AID 2282952); conditions: HepG2 Attagene cis-factorial HNF6 reporter transcription; actives raise or lower the signal
Sequence of Hepatocyte nuclear factor 6 (Homo sapiens) (Q9UBC0 whole entry, looked up): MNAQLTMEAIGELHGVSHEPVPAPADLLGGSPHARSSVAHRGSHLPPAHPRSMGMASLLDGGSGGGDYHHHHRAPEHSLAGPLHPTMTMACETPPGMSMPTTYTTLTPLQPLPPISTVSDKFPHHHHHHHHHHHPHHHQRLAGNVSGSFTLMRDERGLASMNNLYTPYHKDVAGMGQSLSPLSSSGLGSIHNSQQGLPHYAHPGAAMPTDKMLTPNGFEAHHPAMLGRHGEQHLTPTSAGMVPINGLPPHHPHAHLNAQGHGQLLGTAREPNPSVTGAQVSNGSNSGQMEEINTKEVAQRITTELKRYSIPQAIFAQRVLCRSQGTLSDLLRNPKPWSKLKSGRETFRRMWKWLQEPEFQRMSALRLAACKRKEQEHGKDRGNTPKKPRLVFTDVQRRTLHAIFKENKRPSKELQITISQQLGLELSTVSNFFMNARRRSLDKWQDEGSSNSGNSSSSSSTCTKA
How it was run: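 Transiently transfected HepG2 cells expressing cis-regulated reporter transcription units were exposed to chemical for 24 h in a 24-well format. Reporter transcript abundance was determined by fluorescence capillary electrophoresis.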

[7] = biological target: Paired box protein Pax-6 (Homo sapiens) (UniProt P26367); experiment: ATG_Pax6_CIS: Attagene CIS-FACTORIAL HepG2 Assay for human Paired Box 6 (PAX6) (AID 2282956); conditions: HepG2 CIS-FACTORIAL PAX6 reporter transcription, RNA readout; actives raise or lower the signal
Sequence of Paired box protein Pax-6 (Homo sapiens) (P26367 whole entry, looked up): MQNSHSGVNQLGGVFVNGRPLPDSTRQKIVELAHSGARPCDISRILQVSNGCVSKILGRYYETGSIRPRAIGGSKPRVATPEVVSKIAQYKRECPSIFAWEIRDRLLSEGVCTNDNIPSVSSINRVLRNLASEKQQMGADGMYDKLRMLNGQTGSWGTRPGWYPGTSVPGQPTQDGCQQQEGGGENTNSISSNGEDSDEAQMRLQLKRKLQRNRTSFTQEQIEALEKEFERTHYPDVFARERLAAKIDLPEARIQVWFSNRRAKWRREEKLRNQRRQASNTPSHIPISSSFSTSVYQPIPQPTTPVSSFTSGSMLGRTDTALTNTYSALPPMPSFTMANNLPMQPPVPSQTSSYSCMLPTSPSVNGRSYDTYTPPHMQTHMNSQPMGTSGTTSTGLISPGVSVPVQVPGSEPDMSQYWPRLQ
How it was run: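 HepG2 cells transiently transfected with multiplexed cis-promoter reporter units (endogenous TF activity) were dosed for 24 h. Reporter mRNA was quantified by RT-PCR, 6-FAM labeling, HpaI digestion and capillary electrophoresis; bidirectional fitting versus DMSO baseline.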

[8] = ATG_PPRE_CIS: Attagene CIS-FACTORIAL HepG2 Assay for human Peroxisome Proliferator-activated Response Element (PPRE) (AID 2282958); conditions: HepG2 PPRE cis-element reporter, Attagene transcription factor profiling; actives raise or lower the signal
How it was run: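 Transcript-level reporter induction in transfected HepG2 cells after 24 h chemical exposure, quantified by fluorescence from RT-PCR products separated by capillary electrophoresis.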

[9] = ATG_RORE_CIS: Attagene CIS-FACTORIAL HepG2 Assay for human RAR-related Orphan Receptor Element (RORE) (AID 2282959); conditions: HepG2 Attagene cis-factorial RORE reporter, mRNA; actives raise or lower the signal
How it was run: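 Multiplexed reporter assay measuring mRNA induction from a cis promoter element in transiently transfected HepG2 cells after 24 h treatment. Detection via RT-PCR and capillary electrophoresis fluorescence; DMSO serves as baseline.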

[10] = ATG_Sox_CIS: Attagene CIS-FACTORIAL HepG2 Assay for human SRY-box transcription factor (SOX) (AID 2282960); conditions: HepG2 Attagene cis-factorial SOX reporter, mRNA; actives raise or lower the signal
How it was run: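 Cells were transfected with reporter constructs under cis-regulatory promoters, then exposed to chemicals for 24 h. Reporter transcripts were quantified by fluorescence after RT-PCR and capillary electrophoresis; activity was fitted in both directions against DMSO.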

[11] = biological target: Transcription factor Sp1 (Homo sapiens) (UniProt P08047); experiment: ATG_Sp1_CIS: Attagene CIS-FACTORIAL HepG2 Assay for human Specificity Protein 1 (Sp1) (AID 2282961); conditions: HepG2 Sp1 cis-reporter transcription, actives raise or lower the signal
Sequence of Transcription factor Sp1 (Homo sapiens) (P08047 whole entry, looked up): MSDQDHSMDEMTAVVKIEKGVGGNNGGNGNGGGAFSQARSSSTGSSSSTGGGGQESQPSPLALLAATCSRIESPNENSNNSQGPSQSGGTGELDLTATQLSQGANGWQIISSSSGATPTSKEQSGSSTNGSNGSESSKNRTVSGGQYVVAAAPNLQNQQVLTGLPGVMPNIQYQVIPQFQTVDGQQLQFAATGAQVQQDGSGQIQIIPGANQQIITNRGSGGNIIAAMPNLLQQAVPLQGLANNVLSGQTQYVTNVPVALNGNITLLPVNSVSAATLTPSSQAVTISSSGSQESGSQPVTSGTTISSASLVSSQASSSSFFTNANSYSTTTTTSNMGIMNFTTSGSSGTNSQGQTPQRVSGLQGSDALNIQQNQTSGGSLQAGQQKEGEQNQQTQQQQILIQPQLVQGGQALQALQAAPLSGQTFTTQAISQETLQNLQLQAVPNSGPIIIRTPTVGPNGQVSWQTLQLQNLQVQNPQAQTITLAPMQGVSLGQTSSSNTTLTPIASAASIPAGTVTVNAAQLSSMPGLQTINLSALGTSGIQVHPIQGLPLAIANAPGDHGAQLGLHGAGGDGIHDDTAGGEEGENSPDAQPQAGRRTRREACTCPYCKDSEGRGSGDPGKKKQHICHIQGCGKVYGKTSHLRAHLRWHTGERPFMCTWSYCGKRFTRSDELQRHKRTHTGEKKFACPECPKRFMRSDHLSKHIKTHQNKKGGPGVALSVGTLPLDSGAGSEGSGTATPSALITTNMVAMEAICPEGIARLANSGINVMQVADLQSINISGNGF
How it was run: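 Measures mRNA induction of an Sp1-linked reporter in HepG2 cells 24 h post-dosing. Multiplexed reporters read by RT-PCR and capillary electrophoresis; DMSO serves as negative control and baseline.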

[12] = ATG_SREBP_CIS: Attagene CIS-FACTORIAL HepG2 Assay for human Sterol Regulatory Element Binding (SREBP) (AID 2282962); conditions: HepG2 Attagene cis-factorial SREBP reporter, mRNA; actives raise or lower the signal
How it was run: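 HepG2 cells transiently transfected with multiplexed cis-element reporter units report endogenous transcription factor activity. After 24 h of chemical exposure, reporter mRNA was quantified by RT-PCR, 6-FAM labelling, HpaI digestion and capillary electrophoresis; bidirectional fits used DMSO as baseline.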

[13] = biological target: Signal transducer and activator of transcription 3 (Homo sapiens) (UniProt P40763); experiment: ATG_STAT3_CIS: Attagene CIS-FACTORIAL HepG2 Assay for human Signal Transducer and Activator of Transcription 3 (STAT3) (AID 2282963); conditions: HepG2, Attagene cis-factorial STAT3 reporter transcription; actives raise or lower the signal
Sequence of Signal transducer and activator of transcription 3 (Homo sapiens) (P40763 whole entry, looked up): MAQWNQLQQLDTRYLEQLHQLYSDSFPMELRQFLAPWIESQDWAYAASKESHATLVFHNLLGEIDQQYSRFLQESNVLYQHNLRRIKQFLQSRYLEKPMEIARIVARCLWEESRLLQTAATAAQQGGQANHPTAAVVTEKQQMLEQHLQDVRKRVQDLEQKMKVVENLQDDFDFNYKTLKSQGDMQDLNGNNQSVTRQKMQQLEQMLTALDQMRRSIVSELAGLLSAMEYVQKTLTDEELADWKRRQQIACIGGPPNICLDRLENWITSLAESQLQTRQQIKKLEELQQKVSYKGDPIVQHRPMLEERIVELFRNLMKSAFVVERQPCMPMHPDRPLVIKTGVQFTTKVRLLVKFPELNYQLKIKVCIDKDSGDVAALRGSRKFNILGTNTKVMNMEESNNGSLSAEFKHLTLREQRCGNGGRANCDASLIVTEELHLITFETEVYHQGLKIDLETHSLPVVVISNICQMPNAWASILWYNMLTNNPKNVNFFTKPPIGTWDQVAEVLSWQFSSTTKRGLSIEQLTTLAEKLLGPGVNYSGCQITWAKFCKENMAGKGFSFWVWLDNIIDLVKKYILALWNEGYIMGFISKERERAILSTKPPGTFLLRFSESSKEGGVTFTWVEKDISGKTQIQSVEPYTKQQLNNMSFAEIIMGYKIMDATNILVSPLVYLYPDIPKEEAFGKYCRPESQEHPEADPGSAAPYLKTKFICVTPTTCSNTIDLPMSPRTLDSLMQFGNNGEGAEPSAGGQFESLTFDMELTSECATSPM
How it was run: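 HepG2 cells transiently transfected with multiple cis-element-driven reporter units report endogenous transcription factor activity. After 24 h compound exposure, reporter mRNA is measured by RT-PCR, 6-FAM labelling, HpaI digestion and capillary electrophoresis. Fitted bidirectionally versus DMSO.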

[14] = ATG_TA_CIS: Attagene CIS-FACTORIAL HepG2 Assay for human TA Basal Promoter (AID 2282964); conditions: HepG2 Attagene CIS-factorial TA basal promoter reporter; actives raise or lower the signal
How it was run: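 HepG2 cells transiently transfected with multiple reporter units under cis promoter elements, reporting endogenous transcription factor activity; this endpoint tracks the TA basal promoter as background control. Reporter mRNA after 24 h dosing measured by RT-PCR/capillary electrophoresis; bidirectional fits versus DMSO.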

[15] = biological target: Hypoxia-inducible factor 1-alpha (Homo sapiens) (UniProt Q16665); experiment: ATG_HIF1a_CIS: Attagene CIS-FACTORIAL HepG2 Assay for human Hypoxia Inducible Factor 1 (HIF1A) (AID 2282951); conditions: HepG2 Attagene cis-factorial HIF1a reporter transcription; actives raise or lower the signal
Sequence of Hypoxia-inducible factor 1-alpha (Homo sapiens) (Q16665 whole entry, looked up): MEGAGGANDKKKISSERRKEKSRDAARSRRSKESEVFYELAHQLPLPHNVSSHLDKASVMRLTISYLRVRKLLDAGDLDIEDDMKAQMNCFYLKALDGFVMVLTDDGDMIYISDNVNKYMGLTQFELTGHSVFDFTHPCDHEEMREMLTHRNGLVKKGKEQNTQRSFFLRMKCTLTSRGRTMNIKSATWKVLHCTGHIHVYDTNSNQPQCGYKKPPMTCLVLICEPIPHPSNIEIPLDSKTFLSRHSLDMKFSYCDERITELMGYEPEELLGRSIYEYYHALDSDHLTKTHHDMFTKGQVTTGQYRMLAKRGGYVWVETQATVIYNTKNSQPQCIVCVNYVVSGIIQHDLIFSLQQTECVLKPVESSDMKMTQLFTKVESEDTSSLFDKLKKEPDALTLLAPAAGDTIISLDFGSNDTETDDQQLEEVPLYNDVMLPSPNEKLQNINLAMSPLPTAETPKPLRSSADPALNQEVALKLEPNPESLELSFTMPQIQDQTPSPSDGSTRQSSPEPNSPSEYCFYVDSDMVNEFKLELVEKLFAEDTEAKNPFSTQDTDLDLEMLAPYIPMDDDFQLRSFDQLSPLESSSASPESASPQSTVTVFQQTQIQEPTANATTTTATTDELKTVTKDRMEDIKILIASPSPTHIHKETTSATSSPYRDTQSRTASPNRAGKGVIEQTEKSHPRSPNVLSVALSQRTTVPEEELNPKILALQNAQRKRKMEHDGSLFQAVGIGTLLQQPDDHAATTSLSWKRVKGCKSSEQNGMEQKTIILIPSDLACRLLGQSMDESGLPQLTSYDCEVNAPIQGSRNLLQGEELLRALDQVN
How it was run: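 HepG2, transient cis-reporter library, 24 h dosing. RNA → RT (oligo dT) → PCR → 6-FAM primer extension → HpaI → CE. Bidirectional curve fit vs DMSO.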

[16] = ATG_MRE_CIS: Attagene CIS-FACTORIAL HepG2 Assay for human Metal Responsive Element (MRE) (AID 2282954); conditions: HepG2 MRE cis-reporter transcription, Attagene multiplex; actives raise or lower the signal
How it was run: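 HepG2 cells transiently transfected with cis-element-driven reporter units; mRNA measured 24 h after dosing. Reporter transcripts quantified by RT-PCR, FAM labelling, HpaI digestion and capillary electrophoresis; bidirectional fit versus DMSO.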

[17] = ATG_PBREM_CIS: Attagene CIS-FACTORIAL HepG2 Assay for human Phenobarbital-responsive Enhancer Module (PBREM) (AID 2282955); conditions: HepG2 PBREM cis-reporter, Attagene multiplexed transcription; actives raise or lower the signal
How it was run: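 HepG2, transient MRTU transfection, 24 h dosing; RNA → oligo(dT) RT → PCR → 6-FAM extension → HpaI → CE. Bidirectional fit vs DMSO.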

[18] = ATG_PXRE_CIS: Attagene CIS-FACTORIAL HepG2 Assay for human Pregnane X Receptor Element (PXRE) (AID 2282957); conditions: HepG2 Attagene CIS-FACTORIAL PXRE reporter, mRNA; actives raise or lower the signal
How it was run: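 Cis-element reporter mRNA in human hepatoma HepG2 cells is measured 24 h post-dosing by RT-PCR, primer-extension labeling and capillary electrophoresis; gain or loss of signal is fitted relative to DMSO.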

[19] = biological target: Heat shock factor protein 1 (Homo sapiens) (UniProt Q00613); experiment: ATG_HSE_CIS: Attagene CIS-FACTORIAL HepG2 Assay for human Heat Shock Transcription Factor 1 (HSE) (AID 2282953); conditions: HepG2 HSE cis-reporter, Attagene RNA transcription; actives raise or lower the signal
Sequence of Heat shock factor protein 1 (Homo sapiens) (Q00613 whole entry, looked up): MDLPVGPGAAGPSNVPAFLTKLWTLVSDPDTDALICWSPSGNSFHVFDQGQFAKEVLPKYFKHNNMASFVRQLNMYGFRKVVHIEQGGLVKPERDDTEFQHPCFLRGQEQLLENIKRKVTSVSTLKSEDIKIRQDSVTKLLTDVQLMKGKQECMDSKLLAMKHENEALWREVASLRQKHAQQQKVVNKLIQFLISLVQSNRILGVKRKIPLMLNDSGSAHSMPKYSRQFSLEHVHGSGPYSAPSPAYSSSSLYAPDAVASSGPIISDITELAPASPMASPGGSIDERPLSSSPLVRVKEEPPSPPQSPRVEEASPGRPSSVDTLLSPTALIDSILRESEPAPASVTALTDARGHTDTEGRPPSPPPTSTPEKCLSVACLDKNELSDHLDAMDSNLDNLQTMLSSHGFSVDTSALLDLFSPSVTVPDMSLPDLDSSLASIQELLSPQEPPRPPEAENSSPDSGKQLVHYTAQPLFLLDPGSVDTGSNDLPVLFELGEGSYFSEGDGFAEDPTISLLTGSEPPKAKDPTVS
How it was run: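 HepG2 cells transfected with cis-promoter reporter units sensing endogenous transcription factor activity; reporter mRNA quantified 24 h post-dose by RT-PCR and capillary electrophoresis of 6-FAM-labelled products. Bidirectional fitting against DMSO.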

C[C@]12CC[C@@H]3c4ccc(O)cc4CC[C@H]3[C@@H]1CC[C@@H]2O
outcome [1]: inactive | outcome [2]: inactive | outcome [3]: inactive | outcome [4]: inactive | outcome [5]: inactive | outcome [6]: inactive | outcome [7]: inactive | AC50 [8]: 27 µM (active) | outcome [8]: inactive | outcome [9]: inactive | outcome [10]: inactive | outcome [11]: inactive | AC50 [12]: 26.5 µM (active) and 25.8 µM (active) | outcome [12]: inactive | outcome [13]: inactive | outcome [14]: inactive

CC(C)N(c1ccccc1)C(C)C
outcome [1]: inactive | outcome [2]: inactive | outcome [3]: inactive | outcome [4]: inactive | outcome [5]: inactive | outcome [15]: inactive | outcome [6]: inactive | outcome [16]: inactive | outcome [17]: inactive | outcome [7]: inactive | outcome [18]: inactive | outcome [8]: inactive | outcome [9]: inactive | outcome [10]: inactive | outcome [11]: inactive | outcome [12]: inactive | outcome [13]: inactive | outcome [14]: inactive

CCCCCCCCCO
outcome [1]: inactive | outcome [2]: inactive | outcome [3]: inactive | outcome [4]: inactive | outcome [5]: inactive | outcome [15]: inactive | outcome [19]: inactive | outcome [16]: inactive | outcome [17]: inactive | outcome [7]: inactive | outcome [18]: inactive | outcome [9]: inactive | outcome [10]: inactive | outcome [11]: inactive | outcome [12]: inactive | outcome [13]: inactive | outcome [14]: inactive

CCCCCCCCCCCCCC(=O)OCC
outcome [1]: inactive | outcome [2]: inactive | outcome [3]: inactive | outcome [4]: inactive | outcome [5]: inactive | outcome [15]: inactive | outcome [6]: inactive | outcome [19]: inactive | outcome [17]: inactive | outcome [18]: inactive | outcome [8]: inactive | outcome [9]: inactive | outcome [10]: inactive | outcome [11]: inactive | outcome [12]: inactive | outcome [13]: inactive | outcome [14]: inactive

CC(C)COC(=O)c1ccccc1
outcome [1]: inactive | outcome [2]: inactive | outcome [3]: inactive | outcome [4]: inactive | outcome [5]: inactive | outcome [15]: inactive | outcome [6]: inactive | outcome [16]: inactive | outcome [17]: inactive | outcome [7]: inactive | outcome [18]: inactive | outcome [8]: inactive | outcome [9]: inactive | outcome [10]: inactive | outcome [11]: inactive | outcome [12]: inactive | outcome [13]: inactive | outcome [14]: inactive

O=Cc1ccccc1O
outcome [1]: inactive | outcome [2]: inactive | outcome [3]: inactive | outcome [4]: inactive | outcome [5]: inactive | outcome [15]: inactive | outcome [6]: inactive | outcome [17]: inactive | outcome [7]: inactive | AC50 [18]: 100 µM (active) | outcome [8]: inactive | AC50 [9]: 76.3 µM (active) | outcome [10]: inactive | outcome [11]: inactive | outcome [12]: inactive | outcome [13]: inactive | outcome [14]: inactive

CC(C)=CCCC(C)=CC(=O)O
outcome [1]: inactive | outcome [2]: inactive | outcome [3]: inactive | outcome [4]: inactive | outcome [5]: inactive | outcome [15]: inactive | outcome [6]: inactive | outcome [16]: inactive | outcome [7]: inactive | AC50 [18]: 29.8 µM (active) | outcome [9]: inactive | outcome [10]: inactive | outcome [11]: inactive | outcome [12]: inactive | outcome [13]: inactive | outcome [14]: inactive

CCCC1CCOC(C)S1 (stereo not given)
outcome [1]: inactive | outcome [2]: inactive | outcome [3]: inactive | outcome [4]: inactive | outcome [5]: inactive | outcome [15]: inactive | outcome [6]: inactive | outcome [19]: inactive | outcome [7]: inactive | AC50 [18]: 54 µM (active) | outcome [9]: inactive | outcome [10]: inactive | outcome [11]: inactive | outcome [12]: inactive | outcome [13]: inactive | outcome [14]: inactive
